Screening results as filed in PubChem.
HT1080-NT tox = qHTS for induction of synthetic lethality in tumor cells producing 2HG: qHTS for the HT-1080-NT fibrosarcoma cell line. HT-1080-NT fibrosarcoma viability, CellTiter-Glo ATP luminescence, 48 h. Potency, µM (titrated, usually from 46.1 µM), without a hit: top-dose activity, negative = less viability, most hits filed as cytotoxic. actives 1.6% (n = 360,000). AID 686970, 2013;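 also: NT is the 2HG producing partner of a matched IDH1 knockdown line; potency is read from the fitted curve at half-maximal effect; 0% = DMSO-treated cells and -100% = media-only wells without cells; nearly all actives have a fitted effect of over 55% in size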
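Viability of the 2HG-overproducing fibrosarcoma line after 48 hours of compound exposure at 37 degrees C was determined by luminescence with CellTiter-Glo, and concentration-effect curves were then fitted and categorized.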
DT40 TDP1 CPT = qHTS for Inhibitors of human tyrosyl-DNA phosphodiesterase 1 (TDP1): qHTS in cells in presence of CPT; chicken DT40 Tdp1-/-;hTDP1 cells + 20 nM CPT, ATP luminescence, 48 h; Potency, µM (highest dose often 46.2 µM), for inactives: at the highest dose activity change, negative = growth inhibition, usual class: inhibitors; actives 12% (n = 420,000); AID 686979, 2013; also: potency is read from the fitted curve at half-maximal effect; nearly all actives have a fitted effect of over 55% in size
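Cell growth measured by CellTiter-Glo luminescence after a minimum 48 h, 37 C compound exposure with 20 nM CPT in Tdp1-knockout DT40 cells stably expressing hTDP1, seeded 400/well; qHTS titration format.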
DT40 TDP1 no CPT = qHTS for Inhibitors of human tyrosyl-DNA phosphodiesterase 1 (TDP1): qHTS in cells in absence of CPT. DT40 Tdp1-/- hTDP1 cells, no CPT, ATP luminescence, 48 h. Potency, µM (series often up to 46.2 µM), without a hit: at the highest dose activity change, negative = growth inhibition, usual class: inhibitors. actives 15% (n = 420,000). AID 686978, 2013; also: potency is read from the fitted curve at half-maximal effect; nearly all actives have a fitted effect of over 55% in size
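No-CPT arm: Tdp1-/-;hTDP1 DT40 cells (400/well) plus compounds, incubated ≥48 hr at 37 °C. Readout CellTiter-Glo luminescence.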
12-LOX inh = Primary qHTS assay for inhibitors of human arachidonate 12S-lipoxygenase (ALOX12): Round 2. actives 1.1% (n = 580,000). purified 12hLO, xylenol orange hydroperoxide absorbance. AID 1671190, 2021. Polyunsaturated fatty acid lipoxygenase ALOX12 (Homo sapiens), P18054. Potency, µM (top dose mostly 108 µM), inactives show at the top dose activity change, negative = inhibition, most hits filed as inhibitors; also: potency is read from the fitted curve at half-maximal effect
Target sequence (P18054 whole entry, looked up): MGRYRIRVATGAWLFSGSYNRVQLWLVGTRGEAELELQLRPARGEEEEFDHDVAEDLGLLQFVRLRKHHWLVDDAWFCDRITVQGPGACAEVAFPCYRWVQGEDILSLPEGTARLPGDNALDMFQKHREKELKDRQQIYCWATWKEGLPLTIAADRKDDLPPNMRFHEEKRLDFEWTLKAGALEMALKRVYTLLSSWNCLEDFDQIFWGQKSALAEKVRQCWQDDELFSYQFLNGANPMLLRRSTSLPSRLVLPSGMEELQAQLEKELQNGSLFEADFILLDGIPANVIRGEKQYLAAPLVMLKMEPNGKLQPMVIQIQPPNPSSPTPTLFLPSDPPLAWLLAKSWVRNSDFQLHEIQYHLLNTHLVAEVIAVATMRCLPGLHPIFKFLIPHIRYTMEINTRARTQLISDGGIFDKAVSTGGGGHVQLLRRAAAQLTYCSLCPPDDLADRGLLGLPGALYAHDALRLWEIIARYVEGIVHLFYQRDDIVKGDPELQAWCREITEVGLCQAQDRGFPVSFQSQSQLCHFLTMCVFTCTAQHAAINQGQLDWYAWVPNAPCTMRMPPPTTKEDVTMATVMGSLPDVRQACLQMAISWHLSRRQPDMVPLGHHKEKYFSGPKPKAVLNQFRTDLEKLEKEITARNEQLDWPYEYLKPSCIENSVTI
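Purified human 12hLO at 150 nM in 25 mM Hepes, 0.01% Triton X-100, pH 7.0, preincubated 15 min at room temperature with compound. Reaction started with 40 uM arachidonic acid, 30 min at room temperature. Hydroperoxide measured by Fe-xylenol orange, 573/405 nm absorbance ratio.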
HT1080 IDH1KD tx = qHTS for induction of synthetic lethality in tumor cells producing 2HG: qHTS for the HT-1080-IDH1KD cell line | HT-1080 IDH1 knockdown viability, ATP luminescence, 48 h | Potency, µM (titrated, usually from 46.1 µM), for the others: top-dose activity, negative = toxicity, usual class: cytotoxic | actives 2% (n = 360,000) | AID 686971, 2013;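 also: potency is read from the fitted curve at half-maximal effect; 0% = DMSO wells and -100% = cell-free medium wells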
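After a 2 h attachment period, IDH1KD HT-1080 cells took pin-transferred compound for 48 h at 37 °C; ATP-based luminescence after 10 min room-temperature reagent incubation reported viability.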
IL1B secr inh = qHTS for Inhibitors of Inflammasome Signaling: IL-1-beta AlphaLISA Primary Screen; actives 4.7% (n = 360,000); THP-1 LPS/ATP IL-1B secretion, AlphaLISA, 16 h; hits give low values; activity change, % at 57.5 µM; in the data active = activity change below about -50%; inconclusive = mostly about -30% to -49%
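Secreted IL-1B measured by AlphaLISA bead assay after 16 h compound exposure of THP-1 cells; compounds (final up to 57.5 uM) added 1 h before LPS (250 ng/mL) and ATP (1.25 mM) stimulation; lower signal means less secretion.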
Active calls of the source: *; ? = inconclusive; . = no result given; ! = not confirmed by another sample; [ ] = remark or other dose. Many of the other results were omitted from the sample, so hits are more common in it than they were. Unless noted, calls follow the shape of the dose curve; as a rule, active = well fitted curve in the direction sought with a large enough effect; inconclusive = small, poorly fitted or top-dose-only effect, or another doubt; inactive = no such curve, though single readings can be large; an effect the other way counts as inactive or inconclusive. Unless noted, % is scaled to controls: 0 for no effect and ±100 for the full control effect.

SMILES	HT1080-NT tox	DT40 TDP1 CPT	DT40 TDP1 no CPT	12-LOX inh	HT1080 IDH1KD tx	IL1B secr inh
CC[N+](CC)(CC#Cc1ccccc1)CC(=O)c1ccc(Cl)cc1	0%	5.8µM*	5.8µM*	-24%	-10%	-3
COc1cc(CC(=O)NCCc2ccc(S(N)(=O)=O)cc2)cc(OC)c1OC	15%	-4%	3%	-26%	9%	22
Cc1cccc(N2CCN(C(=O)CN3CCOc4ccccc43)CC2C)c1 (stereo not given)	3%	23µM*	?	?	-1%	-24
O=C(NCCC1=CCCCC1)c1cn(CCCc2ccccc2)nn1	.	.	.	9%	.	.
CC(C)c1nc(-c2ccccc2)c(-c2ccccc2)[nH]1	-16%	?	21µM*	0%	-19%	-21
Cc1ccn2c(C(=O)N3CCn4nc(CCC(=O)NC(C)C)cc4C3)nnc2n1	.	.	.	58%	.	.
CCOc1ccc(NC(=S)NC(=O)c2c(Br)cnn2C)c([N+](=O)[O-])c1	14%	21µM*	23µM*	?	14%	-4
O=C1/C(=C/c2ccc(F)cc2)CCC1C1CCCC1 (stereo not given)	21%	17%	-15%	-11%	28%	-7
O=C(/C=C/c1cccc(Cl)c1)OCC(=O)c1ccc[nH]1	19%	1%	4%	-16%	19%	12
O=C(Nc1cccc(-c2nnc3n2CCCC3)c1)c1nccc2ccccc12	.	.	.	44%	.	.
CCOc1cc(/C=C/c2ccc3cccc([N+](=O)[O-])c3n2)ccc1OCC(=O)N(C)C	5%	23µM*	?	9%	-15%	0
CN(C)CC1CCCCC1OC(=O)/C=C/c1ccccc1 (stereo not given)	27%	-8%	-11%	0%	14%	?
CN(C)C1=NCCN1CC1CCCC1	7%	-16%	-13%	-9%	12%	14
CN(C)S(=O)(=O)c1ccc2nnn(OCC(=O)NC34CC5CC(CC(C5)C3)C4)c2c1	1%	?	26µM*	-12%	1%	13
O=C(NC(=S)Nc1cccc(Cl)c1Cl)C1CC1	-11%	13µM*	?	0%	-9%	77
O=C(Nc1ccccc1)c1ccc(Br)c(S(=O)(=O)N2CCCCC2)c1	.	18µM*	21µM*	-13%	.	.
Cn1sc2ccccc2c1=O	?	2.3µM*	1.6µM*	-35%	?	-100*
CCn1c(C)cc(C(=O)CN2C(=O)c3ccccc3S2(=O)=O)c1C	8%	3%	-9%	-3%	0%	-8
CON(C)C(=O)CC(CN(Cc1ccccc1)C(=O)OC(C)(C)C)c1ccc(Cl)cc1 (stereo not given)	-24%	23µM*	?	?	-26%	-61*
Cc1c(C#N)c(NC(=O)CCl)n(Cc2cccs2)c1C	16µM*	5.2µM*	2.6µM*	-21%	?	-105*
O=C(/C=C/c1ccc(O)c(O)c1)OCCc1ccccc1	?	1.5µM*	1µM*	11µM*!	?	-25
CCn1c(C)nc2cc(C(N)=O)ccc21	4%	-4%	0%	0%	4%	-17
Cc1ccc(NC(=O)C2CCCN(c3ncnc4c3nc3n4CCCCC3)C2)cc1F (stereo not given)	.	18µM*	23µM*	-26%	.	.
CCOc1cccc(N(C(=O)CCC(=O)Nc2cc(C)on2)C(C(=O)NC(C)(C)C)c2ccc(OC)cc2)c1 (stereo not given)	-5%	29µM*	?	16%	-26%	10
Cc1ccccc1NS(=O)(=O)c1cnc(N)nc1	.	.	.	-6%	.	.
CC(C)n1cccc1C(=O)N1CCC2(CC1)CC(c1ccccc1)CN2C (stereo not given)	.	.	.	-18%	.	.
